tim23-1 inh: growth inhibitors of tim23-1 mutant yeast; AID 463212; inhibition, % at 20 µM; hit rate 1.3% among 330,000; S. cerevisiae tim23-1 growth, BacTiter-Glo luminescence, 24 h;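 active = growth inhibition of the mutant yeast at or above 50%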;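 note: temperature-sensitive mutant grown at 25 °C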
NLRP3 yeast inh: blocks the NALP3 inflammasome reconstituted in yeast | Yeast reconstituted NLRP3/ASC/caspase-1, beta-gal luminescence, 24 h | inhibition, % at 10 µM | hit rate 0.39% among 330,000;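 active = inhibition of 50% or more; inactive = inhibition below 50%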
NALP1 inh: inhibitors of NALP1 inflammasome in yeast. S. cerevisiae NALP1/ASC/caspase-1 growth, X-gal OD620, 72 h. inhibition, % at 10 µM. hit rate 0.61% among 280,000; in the data active = inhibition mostly above about 24%, no sharp cut-off; inactive = mostly below about 32%
TIM10 inh: inhibits growth of TIM10 yeast strain | inhibition, % at 10 µM | S. cerevisiae TIM10 strain growth, BacTiter-Glo luminescence, 24 h | AID 463195 | hit rate 1.4% among 330,000;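 active = inhibition of 40% or more at the single tested concentration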;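 note: wild-type TIM10 isogenic control strain grown at permissive 25 °C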
tim10-1 inh: growth inhibitors of tim10-1 mutant yeast; S. cerevisiae tim10-1 ts strain growth, BacTiter-Glo, 24 h; inhibition, % at 20 µM; AID 463190; hit rate 2.2% among 330,000;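 active = inhibition of at least 40%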;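 note: mutant grown at 25 °C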
Large screens that a line does not name were inactive; ! = a repeat was not active. Most compounds without a hit are left out; they make up all but 4% or so of the library.

CCN(CC(=O)NCCCN1CCOCC1)S(=O)(=O)c1ccc(Cl)cc1	none
O=S(=O)(Cc1ccccc1)N1CCn2c(nc3ccccc32)C1	NALP1 inh 40.8
COC(=O)C1CCN(Cc2cn(Cc3ccccc3)nc2-c2cc3ccccc3o2)CC1	NALP1 inh 32.0
Oc1ccc(CN2CCC(Cc3ccccc3)CC2)c2cccnc12	NALP1 inh 31.0
CN(C)c1ccc(N=C/C=C2\N(C)c3ccccc3C2(C)C)cc1	none
Cc1c(CN2CCC(CO)(Cc3cccc(C(F)(F)F)c3)CC2)c2ccccc2n1C	none
CC(C)CCNC(=O)Cc1csc(-c2ccccc2)n1	none
Clc1ccccc1CO/N=C1\CCCc2nonc21	NALP1 inh 42.6
CC1=[N+](C)N(c2ccccc2)C(=O)C1N=Cc1c(Cl)cccc1Cl (centres undefined)	none
O=C(NC1CCCCC1)C1CCC(=O)N(Cc2cccc(C(F)(F)F)c2)C1 (centres undefined)	none
O=c1[nH]c2cccnc2n1Cc1ccccc1	NALP1 inh 41.2
CCc1c(O)nc(SCC(=O)Nc2ccccc2)n(-c2ccccc2)c1=O	none
CC(C)NC(=O)c1ccccc1NC(=O)CS(=O)(=O)Cc1ccccc1	NALP1 inh 35.7
Cc1ccc(N(C(C)C(=O)O)S(=O)(=O)c2c(C)[nH]c(=O)[nH]c2=O)cc1 (centres undefined)	NALP1 inh 42
CN(CC(=O)Nc1ccccc1Cl)C(=O)c1ccc(N2C(=O)CCC2=O)cc1	none (no result: NALP1 inh)
C=CCNc1nc(SC)nc2ccsc12	none
CC1(C)NC(=O)N(CCSc2ccc(Cl)cc2)C1=O	NALP1 inh 30
NS(=O)(=O)c1ccc(NC(=S)NC(=O)c2ccco2)cc1	NALP1 inh 41!
COc1ccc(C2N(c3cc(Cl)ccc3OC)C(=O)C3CCCN32)cc1 (centres undefined)	NALP1 inh 41.1
CN(CC(=O)Nc1cccc(F)c1)C(=O)COc1cccc2c1OC(C)(C)C2	NALP1 inh 32
Cc1nc2ccc(NS(=O)(=O)c3c(C)c(C)cc(C)c3C)cc2s1	none
CCc1ccc(-c2cc(C)no2)cc1S(=O)(=O)NCCc1ccc(OC)c(OC)c1	none
CC(=O)c1ccc(NC(=O)CN2C(=O)NC3(CCc4ccccc43)C2=O)cc1 (centres undefined)	none (no result: NALP1 inh)
CCOC(=O)c1c(C)oc2c1cc(O)c1ccccc12	none
Cc1ccc(NC(=O)c2sc(N)nc2-c2ccc([N+](=O)[O-])cc2)cc1C	none
COc1ccc(-n2c(COc3ccc(Cl)cc3)nnc2SCc2ccc(C#N)cc2)cc1	none
Cc1ccnc(Sc2ncccc2[N+](=O)[O-])n1	none
O=C(/C=C/c1ccco1)Nc1ccc2c(c1)OCCO2	none
Cc1nc2cc(NC(=O)NCCCO)ccc2o1	NALP1 inh 29
Cc1ccccc1C(=O)Nc1ccccc1	NALP1 inh 31.4
CC(=O)Nc1ccc(NC(=O)c2ccccc2C)cc1	none
CCOc1ccc(NC(=O)C2CCN(S(=O)(=O)c3cccs3)CC2)cc1	NALP1 inh 39
CCOCCCNC(=O)c1ccc(OC)cc1	NALP1 inh 27.6
CN1C(=O)CSc2ccc(NC(=O)NCc3ccccc3)cc21	none
CSc1ccc(CN2CCC(CO)(Cc3ccc(Cl)cc3)CC2)cc1	NALP1 inh 28
CCNc1nc(N)c(C(=C(C#N)C#N)c2ccccc2)s1	none
Cc1ccc2nc3c(c(Nc4ccccc4)c2c1)CCC3	NALP1 inh 41
O=C(NCc1ccc(Cl)cc1)C1CCCCN1S(=O)(=O)c1ccccc1 (centres undefined)	none
CCOc1ccccc1C(=O)OCC(=O)Nc1cc(S(=O)(=O)N2CCOCC2)ccc1C	none (no result: NALP1 inh)
CCC(C)c1ccccc1NC(=O)CN1CCN(C/C=C/c2ccccc2)CC1 (centres undefined)	NALP1 inh 53.2
COc1ccc(NC(=O)CC2C(=O)Nc3ccccc3N2CC(=O)N2CCCC2)cc1 (centres undefined)	none (no result: NALP1 inh)
O=C(/C=C/c1ccc2c(c1)OCO2)c1ccc[nH]1	none
COc1ccc(-c2cc(C(=O)O)nc3ccc4ccccc4c23)cc1OC	none
O=C(Nc1ccc2c(c1)OCCO2)c1ccc(Br)s1	none (no result: tim23-1 inh, NLRP3 yeast inh, TIM10 inh, tim10-1 inh)
CCCC(=O)c1cc2c(cc1NC(=O)c1cccs1)OCCO2	NALP1 inh 26.7
O=c1c2ccccc2sn1-c1cc(S(=O)(=O)N2CCOCC2)ccc1N1CCOCC1	NALP1 inh 30
Cc1nc2ccc(NC(=O)c3cc([N+](=O)[O-])cc([N+](=O)[O-])c3Cl)cc2s1	NALP1 inh 57.5 (no result: tim23-1 inh, NLRP3 yeast inh, TIM10 inh, tim10-1 inh)
Cc1ccc(-n2ncc3c(NNC(=O)Cc4ccccc4)ncnc32)cc1	none
CCOC(=O)c1[nH]ncc1CN1CCCC(C(=O)c2cc(Cl)ccc2OC)C1 (centres undefined)	NALP1 inh 33.0
Cc1ccccc1N1CCN(S(=O)(=O)Cc2ccccc2)CC1	none
COc1ccc(/C=N/NC(=O)CC(=O)NCc2cccnc2)cc1	NALP1 inh 23.4
CSc1nc(-c2ccc(Cl)cc2)nn1C(=O)c1ccccc1	none
FC(F)(F)c1ccccc1NC(=S)Nn1cnnc1	none
Cc1cccc(-n2c(SCC(=O)NCC3CCCO3)nc3ccccc3c2=O)c1C (centres undefined)	none (no result: NALP1 inh)
CN(CCOC(=O)c1cccc(Br)c1)C(C)(C)C	NALP1 inh 28
O=C(c1cc(-c2ccc(O)cc2)on1)N1CCN(c2ccccc2)CC1	none
CCC(CC(C)(C)O)C(=O)NNC(=S)Nc1ccccc1 (centres undefined)	NALP1 inh 33
CCCC(O)(c1ccc(Cl)cc1)C(CN1CCOCC1)c1ccccc1 (centres undefined)	none
Cc1cccc(C)c1NC(=O)c1nc(S(=O)(=O)Cc2ccccc2)ncc1Cl	none
COc1ccc(Cn2nnnc2CN2CCc3ccccc3C2)cc1	NALP1 inh 27
Cc1ccc(Cn2c(=N)c(C#N)cc3c(=O)n4cccc(C)c4nc32)cc1	none
CCC/C(O)=C1\C(=O)CCCC1=NCCc1c(C)[nH]c2ccc(OC)cc12	NALP1 inh 19
Cc1cc(Br)ccc1OCCNCc1ccccc1	NALP1 inh 29.2
C1=C(c2ccccc2)CCN(c2nc3ccccc3n3cnnc23)C1	NALP1 inh 41
Cc1cccc(C(=O)Nc2cc(S(=O)(=O)N3CCOCC3)ccc2N2CCCCC2)c1	none (no result: NALP1 inh)
Cc1csc(NC(=O)c2ccc(C)c(S(=O)(=O)N3CCCCC3)c2)n1	none
CCOC(=O)CNC(=O)Cn1cnc2c(nnn2-c2ccc(OC)cc2)c1=O	none
O=[N+]([O-])c1ccc(/C=N/NS(=O)(=O)c2ccc(Cl)cc2)o1	none (no result: tim23-1 inh, NLRP3 yeast inh, TIM10 inh, tim10-1 inh)
Clc1ccc(OCCCNCc2ccccc2)c2ccccc12	NALP1 inh 50.1
COc1ccc2nc(NC(=O)CSc3nnnn3C)sc2c1	none

Screening results from PubChem.
